From PubChem BioAssay (NCI)
The panel holds about 83,000 compounds, 20% with a hit somewhere; the sample as a whole holds those more often.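 Treatment: one concentration, 48 hours, 96-well format. Scoring: percent growth, with anything below 10 considered active.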 Calls of active or inactive are those of the source.

The compounds below were run on HL-60(TB) leukemia (assay: NCI-60 one-dose screen, 48 h (100 = growth as untreated, 0 = no growth, -100 = all killed)). Conditions: 10 µM unless noted.

With `COc1ccc(/C=C/C(=O)c2cc(OC)c(OC)c(OC)c2)cc1OCC(=O)Nc1nc2ccc(OC(F)(F)F)cc2s1` as the compound, how does the growth read?
Its growth is 6.61% (active).

With `CCCCCCCC(=O)SCC/C=C/[C@@H]1CC(=O)NCc2cccc(n2)CN(Cc2ccc3ccccc3c2)CC(=O)N[C@@H](C(C)C)C(=O)O1` as the compound, how does the growth read?
Its growth is 11% (inactive).

Which growth does the source give for `O=C(O)COc1ccc(Cl)c(Cl)c1` here?
Its growth is 111% (inactive).

Which growth does the source give for `Cn1ccnc1C(=O)/C=C/c1ccc(CC(=O)Nc2ccc(Cl)cc2)cc1` here?
The growth was 5.24% (active).

For `CC[C@]12C=CCN3CC[C@@]4(c5ccc(OC)cc5N(C)[C@H]4[C@@](O)(C(=O)OC)[C@@H]1OC(=O)CCC(=O)O[C@H]1CC[C@H]4[C@@H]5CC[C@H]6CC(=O)CC[C@]6(C)[C@H]5CC[C@]14C)[C@@H]32`, which growth is on record?
The growth was -38.2% (active).

For `COc1ccc(/C=N/NC(N)=S)cc1`, which growth is on record?
The growth was 88.9% (inactive).

For `C=CCN1C(=O)/C(=c2\sc3n(c2=O)C2C(NN=3)N(CC)C(=O)N2CC)c2ccccc21` (stereo not drawn), which growth is on record?
Its growth is -17.4% (active).

With `N#Cc1c(NC(=O)c2ccco2)[n+]([O-])c2cc(F)c(F)cc2[n+]1[O-]` as the compound, how does the growth read?
The growth was 38% (inactive).

How did the growth turn out when `CCOC(=O)/C=C(/C)Sc1cc(O)c2ccccc2c1O` was run?
The growth was 20.5% (inactive).

With `NC(=O)c1cccc(-n2ccc3cc(NC(=O)c4ccc(N5CCOCC5)c(C(F)(F)F)c4)ccc32)n1` as the compound, how does the growth read?
Its growth is 51.1% (inactive).

Which growth does the source give for `CCCCCCCCCCCCCCCCCC1=NC(C)(C)CN1CCO` here?
The growth was -62.2% (active).

How did the growth turn out when `NC(=O)c1ccccc1OCC(=O)Nc1ccc(Cl)c(Cl)c1` was run?
The growth was 86.4% (inactive).

For `COC1OCC(O)C(O)C1O` (stereo not drawn), which growth is on record?
The growth was 102% (inactive).
